Results on eight compounds are retold here after ChEMBL document CHEMBL3988442, “University of Dundee, Small-Polar-MMV Screening Library” (2021).

For some of these results: Measured potencies and affinities stand elsewhere.

What all share (set-up): scale not given: direction of the effect not stated beside the values
Assay [1] addresses Protein translocase subunit SecA (Escherichia coli (strain K12)) (UniProt P10408). The experiment in a line: Assay to Identify E. coli SecA ATPase Inhibitors. The format is functional. As to conditions: 30 µM.
The target in assay [2] is T1, Ubiquitin-activating enzyme e1, putative (Leishmania donovani (strain BPK282A1)) (UniProt E9BSI1).
T1 sequence (whole entry): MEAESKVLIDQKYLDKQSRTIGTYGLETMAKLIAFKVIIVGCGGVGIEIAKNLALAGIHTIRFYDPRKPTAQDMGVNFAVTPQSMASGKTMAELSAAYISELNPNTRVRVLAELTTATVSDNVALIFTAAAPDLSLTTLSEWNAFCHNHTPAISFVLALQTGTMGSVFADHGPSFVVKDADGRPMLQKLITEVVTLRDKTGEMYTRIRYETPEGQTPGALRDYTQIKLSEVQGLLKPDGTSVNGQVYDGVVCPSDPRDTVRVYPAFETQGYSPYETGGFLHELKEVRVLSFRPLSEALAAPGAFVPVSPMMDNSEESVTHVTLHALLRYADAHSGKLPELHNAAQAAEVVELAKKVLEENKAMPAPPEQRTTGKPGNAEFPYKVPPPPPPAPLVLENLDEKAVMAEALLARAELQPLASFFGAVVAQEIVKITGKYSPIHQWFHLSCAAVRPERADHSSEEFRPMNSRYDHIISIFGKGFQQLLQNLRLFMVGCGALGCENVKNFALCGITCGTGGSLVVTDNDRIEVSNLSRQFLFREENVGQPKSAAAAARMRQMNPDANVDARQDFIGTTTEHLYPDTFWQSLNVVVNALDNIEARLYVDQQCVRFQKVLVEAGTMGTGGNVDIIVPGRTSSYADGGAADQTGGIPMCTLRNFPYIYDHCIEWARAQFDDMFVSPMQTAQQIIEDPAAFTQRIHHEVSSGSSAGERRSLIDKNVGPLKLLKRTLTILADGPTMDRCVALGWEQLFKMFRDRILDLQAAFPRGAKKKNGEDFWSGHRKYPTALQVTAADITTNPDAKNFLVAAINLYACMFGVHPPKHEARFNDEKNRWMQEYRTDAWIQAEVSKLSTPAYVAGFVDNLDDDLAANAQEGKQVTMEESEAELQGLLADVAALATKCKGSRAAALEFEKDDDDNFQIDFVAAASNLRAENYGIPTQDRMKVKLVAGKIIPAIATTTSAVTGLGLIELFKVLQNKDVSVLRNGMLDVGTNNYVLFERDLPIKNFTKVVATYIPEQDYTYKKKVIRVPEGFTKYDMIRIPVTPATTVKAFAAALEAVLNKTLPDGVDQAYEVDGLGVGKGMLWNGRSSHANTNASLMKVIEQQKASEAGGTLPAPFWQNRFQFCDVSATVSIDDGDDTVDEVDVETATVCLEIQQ
The experiment in a line: Leishmania donovani Ubiquitin Activating Enzyme (LdE1). The format is functional. As to conditions: 30 µM.

In assay [3] the target is AMP-activated protein kinase, AMPK (Homo sapiens) (UniProt P54646+O43741+P54619+Q9UGJ0+Q9Y478+Q13131+Q9UGI9). The experiment in a line: AMP-dependent Kinase enzyme assay. An in vitro enzyme assay that detects ADP turnover that is directly proportional to AMPK activity. This uses naive AMPK that is activated during the assay with MK-8722. The format is functional. The note with it: 30 µM.

The target in assay [4] is Sialic acid-binding Ig-like lectin 9 (Homo sapiens) (UniProt Q9Y336). The experiment in a line: Hs-Siglec9 ALPHAscreen SOP 20170721. The note with it: 10 µM.
Another assay relates to Trypanosoma cruzi. Nature of the assay: Trypanosoma cruzi phosphomannomutase and mannose-1-phosphate guanylyltransferase assay. The assay is classed as functional. As to conditions: 10 µM.
Assay [5] has as its target T2, Arginase-2, mitochondrial (Homo sapiens) (UniProt P78540).
T2 sequence (whole entry): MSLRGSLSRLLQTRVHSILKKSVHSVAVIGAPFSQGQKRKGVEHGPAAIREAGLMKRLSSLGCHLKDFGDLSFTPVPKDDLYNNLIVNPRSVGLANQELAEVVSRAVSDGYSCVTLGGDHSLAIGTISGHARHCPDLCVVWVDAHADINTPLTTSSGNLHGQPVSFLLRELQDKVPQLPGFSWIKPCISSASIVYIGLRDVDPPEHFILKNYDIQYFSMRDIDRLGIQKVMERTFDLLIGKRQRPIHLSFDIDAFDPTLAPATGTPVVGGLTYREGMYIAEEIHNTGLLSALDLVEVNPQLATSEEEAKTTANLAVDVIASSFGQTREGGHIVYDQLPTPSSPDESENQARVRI
The experiment in a line: in vitro enzyme assay to detect the production of urea directly proportional to the activity of Arginase II. Note: in the data most compounds retested in dose-response had high values. The assay is classed as functional. As to conditions: 33.3 µM.

Assay [6] deals with T3, Proteasome subunit beta (Trypanosoma cruzi) (UniProt O96673).
T3 sequence (whole entry): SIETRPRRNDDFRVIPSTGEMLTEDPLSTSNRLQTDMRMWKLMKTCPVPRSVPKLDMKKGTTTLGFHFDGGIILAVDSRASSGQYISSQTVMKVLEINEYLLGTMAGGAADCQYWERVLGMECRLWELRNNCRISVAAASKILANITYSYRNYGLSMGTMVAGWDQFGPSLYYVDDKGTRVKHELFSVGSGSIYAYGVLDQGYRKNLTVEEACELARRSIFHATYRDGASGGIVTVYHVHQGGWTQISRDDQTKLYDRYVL
The experiment in a line: Trypanosoma cruzi proteasome chymotrypsin-like activity (TcProtChymo) assay. Note: in the data most compounds retested in dose-response had high values. The format is functional. As to conditions: 9.37 µM.

For a further assay, the species on record is Homo sapiens. The experiment in a line: To identify inhibition of the IFN signalling (Jak-Stat) pathway via expression of an eGFP reporter gene under the control of an IFN-stimulated response element (ISRE) containing MxA promoter. As to conditions: 30 µM. The assay is classed as functional. For orientation: In a reporter assay the amount or activity of a reporter protein is the signal.

Assay [7] deals with T4, Tyrosyl-tRNA synthetase, putative (Trypanosoma cruzi (strain CL Brener)) (UniProt Q4DSP6).
T4 sequence (whole entry): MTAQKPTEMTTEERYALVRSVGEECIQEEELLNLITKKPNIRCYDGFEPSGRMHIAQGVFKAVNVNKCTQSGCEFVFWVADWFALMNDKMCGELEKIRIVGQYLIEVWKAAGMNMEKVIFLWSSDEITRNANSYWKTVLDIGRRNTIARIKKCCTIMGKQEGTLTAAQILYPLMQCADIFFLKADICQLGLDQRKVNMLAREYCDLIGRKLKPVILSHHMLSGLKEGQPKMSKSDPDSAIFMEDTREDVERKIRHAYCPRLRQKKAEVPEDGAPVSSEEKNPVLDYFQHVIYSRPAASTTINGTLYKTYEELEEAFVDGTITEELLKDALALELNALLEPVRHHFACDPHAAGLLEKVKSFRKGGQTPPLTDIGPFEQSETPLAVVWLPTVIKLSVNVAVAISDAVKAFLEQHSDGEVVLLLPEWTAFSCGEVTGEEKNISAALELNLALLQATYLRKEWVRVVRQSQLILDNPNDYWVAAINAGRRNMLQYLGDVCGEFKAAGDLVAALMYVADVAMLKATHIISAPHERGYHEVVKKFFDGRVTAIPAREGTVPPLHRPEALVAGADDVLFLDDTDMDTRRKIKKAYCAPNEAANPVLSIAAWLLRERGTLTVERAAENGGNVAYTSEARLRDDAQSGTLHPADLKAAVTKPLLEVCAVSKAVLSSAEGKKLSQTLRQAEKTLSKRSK
The experiment in a line: Trypanosoma cruzi tyrosyl tRNA synthetase (TcYRS) _High Tyrosine SOP. Note: in the data most compounds retested in dose-response had high values. The format is functional. As to conditions: 30 µM.

Assay [8] addresses T4, Tyrosyl-tRNA synthetase, putative (Trypanosoma cruzi (strain CL Brener)). The experiment in a line: Trypanosoma cruzi tyrosyl tRNA synthetase (TcYRS) SOP. The assay is classed as functional. The note with it: 30 µM.
The target of assay [9] is Chromo domain-containing protein 1 (Saccharomyces cerevisiae (strain ATCC 204508 / S288c) (Baker's yeast)) (UniProt P32657). Nature of the assay: ScCHD-1 Enzyme Inhibition Assay. Note: in the data most compounds retested in dose-response had high values. The format is functional. As to conditions: 30 µM.
Chain of Chromo domain-containing protein 1 (Saccharomyces cerevisiae (strain ATCC 204508 / S288c) (Baker's yeast)) (P32657 whole entry, the tested form may be a part): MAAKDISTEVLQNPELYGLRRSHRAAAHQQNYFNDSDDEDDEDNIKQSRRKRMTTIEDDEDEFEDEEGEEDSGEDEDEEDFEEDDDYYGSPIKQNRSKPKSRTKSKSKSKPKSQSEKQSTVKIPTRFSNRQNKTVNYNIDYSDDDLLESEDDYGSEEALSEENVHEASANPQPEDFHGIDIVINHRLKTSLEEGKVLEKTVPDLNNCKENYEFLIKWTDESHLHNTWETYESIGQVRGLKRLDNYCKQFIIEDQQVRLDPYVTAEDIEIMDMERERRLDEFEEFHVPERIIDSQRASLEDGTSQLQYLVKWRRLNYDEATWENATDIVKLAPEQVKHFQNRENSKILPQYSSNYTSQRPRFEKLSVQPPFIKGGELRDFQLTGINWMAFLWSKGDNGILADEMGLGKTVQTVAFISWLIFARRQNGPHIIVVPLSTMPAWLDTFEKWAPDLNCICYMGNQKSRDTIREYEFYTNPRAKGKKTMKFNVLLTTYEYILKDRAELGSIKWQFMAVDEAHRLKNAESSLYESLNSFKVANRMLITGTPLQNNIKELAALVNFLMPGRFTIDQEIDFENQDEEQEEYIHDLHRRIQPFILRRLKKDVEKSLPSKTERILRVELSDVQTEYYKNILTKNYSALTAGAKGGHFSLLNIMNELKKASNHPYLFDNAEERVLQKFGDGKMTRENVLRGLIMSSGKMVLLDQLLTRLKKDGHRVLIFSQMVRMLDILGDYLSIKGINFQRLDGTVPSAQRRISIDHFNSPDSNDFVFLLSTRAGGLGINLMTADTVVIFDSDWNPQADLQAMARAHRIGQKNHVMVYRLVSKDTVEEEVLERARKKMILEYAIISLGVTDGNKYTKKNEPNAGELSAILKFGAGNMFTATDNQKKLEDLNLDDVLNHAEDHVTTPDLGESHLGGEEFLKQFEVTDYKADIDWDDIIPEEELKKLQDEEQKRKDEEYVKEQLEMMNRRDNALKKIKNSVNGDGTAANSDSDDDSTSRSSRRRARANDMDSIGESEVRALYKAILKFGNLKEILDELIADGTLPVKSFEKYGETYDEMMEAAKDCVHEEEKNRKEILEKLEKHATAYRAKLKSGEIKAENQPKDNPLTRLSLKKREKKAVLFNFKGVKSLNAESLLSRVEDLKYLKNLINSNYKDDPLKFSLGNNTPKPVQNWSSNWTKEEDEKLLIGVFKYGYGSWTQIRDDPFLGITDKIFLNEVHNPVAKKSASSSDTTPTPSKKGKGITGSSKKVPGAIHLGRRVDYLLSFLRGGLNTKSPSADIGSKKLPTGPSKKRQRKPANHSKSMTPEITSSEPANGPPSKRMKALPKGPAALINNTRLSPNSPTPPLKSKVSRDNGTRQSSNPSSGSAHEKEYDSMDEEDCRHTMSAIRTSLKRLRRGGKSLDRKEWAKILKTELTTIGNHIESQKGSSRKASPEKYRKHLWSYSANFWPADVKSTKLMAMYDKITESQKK

Chain of Protein translocase subunit SecA (Escherichia coli (strain K12)) (P10408 whole entry): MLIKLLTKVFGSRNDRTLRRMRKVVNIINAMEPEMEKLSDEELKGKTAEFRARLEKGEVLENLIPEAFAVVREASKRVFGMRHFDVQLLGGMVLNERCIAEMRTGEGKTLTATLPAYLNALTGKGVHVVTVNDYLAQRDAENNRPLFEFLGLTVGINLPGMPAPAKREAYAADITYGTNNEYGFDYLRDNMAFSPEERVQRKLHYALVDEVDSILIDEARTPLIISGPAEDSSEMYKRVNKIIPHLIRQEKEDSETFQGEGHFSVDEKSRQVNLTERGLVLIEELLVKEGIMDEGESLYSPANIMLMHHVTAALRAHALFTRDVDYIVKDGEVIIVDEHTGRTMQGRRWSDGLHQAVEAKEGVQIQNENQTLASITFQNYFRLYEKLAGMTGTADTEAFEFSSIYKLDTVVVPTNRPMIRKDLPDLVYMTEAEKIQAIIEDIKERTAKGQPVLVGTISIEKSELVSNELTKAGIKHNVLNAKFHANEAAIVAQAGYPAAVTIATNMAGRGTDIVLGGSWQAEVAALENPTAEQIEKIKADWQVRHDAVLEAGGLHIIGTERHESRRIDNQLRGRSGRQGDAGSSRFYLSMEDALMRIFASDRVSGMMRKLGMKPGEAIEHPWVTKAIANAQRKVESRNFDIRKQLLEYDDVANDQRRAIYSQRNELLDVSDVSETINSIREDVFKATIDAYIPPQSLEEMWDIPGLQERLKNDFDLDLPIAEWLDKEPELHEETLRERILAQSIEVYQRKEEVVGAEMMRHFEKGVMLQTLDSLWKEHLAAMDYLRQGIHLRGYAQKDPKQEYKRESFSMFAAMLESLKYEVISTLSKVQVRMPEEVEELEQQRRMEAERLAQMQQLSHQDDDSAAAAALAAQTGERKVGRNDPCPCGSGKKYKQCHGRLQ
Chain of Sialic acid-binding Ig-like lectin 9 (Homo sapiens) (Q9Y336 whole entry): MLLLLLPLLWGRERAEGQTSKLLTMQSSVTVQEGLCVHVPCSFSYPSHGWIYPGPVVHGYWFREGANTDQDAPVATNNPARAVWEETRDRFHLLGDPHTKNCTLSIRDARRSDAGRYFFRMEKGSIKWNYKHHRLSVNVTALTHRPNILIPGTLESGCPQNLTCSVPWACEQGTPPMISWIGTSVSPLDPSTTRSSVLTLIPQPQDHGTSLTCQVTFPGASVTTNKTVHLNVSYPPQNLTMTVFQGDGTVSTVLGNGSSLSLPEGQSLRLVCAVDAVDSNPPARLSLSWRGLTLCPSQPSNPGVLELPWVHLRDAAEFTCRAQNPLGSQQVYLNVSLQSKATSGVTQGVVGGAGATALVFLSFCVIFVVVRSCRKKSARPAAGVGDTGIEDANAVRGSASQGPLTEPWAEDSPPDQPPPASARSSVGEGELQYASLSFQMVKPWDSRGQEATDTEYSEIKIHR

With `O=C(NC1CC1)[C@H]1C[C@H]2OCC[C@H]2N(CC2CC2)C1`, the Percent Effect is -4.51% in assay [1]; -2.67% in assay [2]; 3.02% in assay [3]; 9.5% in assay [4]; -3.28% in the assay on Trypanosoma cruzi; -55.7% in assay [5]. In addition, the Percent Effect in assay [6] is 0.513%; in the assay listed under Homo sapiens, 6.42%; in [7] it was -4.17%; in assay [8], -7.5%; in assay [9], 4.05%.

For `CC(C)c1nc(CN2CCCCC2)cs1`, the Percent Effect is -4.24% in assay [1]; -5.2% in [2]; 15.4% in assay [3]; 0.118% in assay [4]; -0.686% in the assay on Trypanosoma cruzi; -0.632% in assay [5]. Besides, the Percent Effect in [6] is -1.54%; in the assay listed under Homo sapiens, 47.1%; in [7], -2.86%; in assay [8] it was -2.35%; in assay [9], 0.144%.

As for `O=C(c1cc(F)ccc1F)C1CCN(C(=O)c2cccnc2O)CC1`, the Percent Effect is -5.29% in assay [1]; 7.79% in [2]; 3.43% in assay [3]; 13.6% in [4]; 2.06% with Trypanosoma cruzi; 0.21% in assay [5]. The Percent Effect in assay [6] was 3.8%; in the assay listed under Homo sapiens, -28.1%; in [7], 1.91%; in assay [8], 9.41%; in assay [9], -12.7%.

For `O=C(c1cccnc1)N1CC[C@H](OCC2CC2)[C@@H]1Cc1cccnc1`, the Percent Effect in [1] was -0.924%; in assay [2] it was 13.3%; in assay [3], 5.44%; in assay [4], -0.245%; in the assay with Trypanosoma cruzi, -4.44%; in assay [5] it was -43.2%. Besides, the Percent Effect was 2.73% in assay [6]; -15.6% in the assay filed under Homo sapiens; 1.04% in assay [7]; -10% in assay [8]; -6.48% in assay [9].

On to `CC(C)n1ccnc1C1CCN(Cc2ccc(Cl)s2)CC1`, for which the Percent Effect in [1] was -4.43%; in [2], 7.79%; in assay [3] it was 1.43%; in [4], 13.8%; with Trypanosoma cruzi, 7.96%; in assay [5], 6.9%. Besides, the Percent Effect in assay [6] was 6.99%; in the assay listed under Homo sapiens, 9.49%; in [7], 8.6%; in assay [8], 16.1%; in [9], -1.15%.

As to `O=C(Nc1cnccn1)[C@H]1COC[C@H]2CN(C3CCCC3)C[C@H]21`, the Percent Effect is -0.257% in assay [1]; 2.7% in [2]; -0.6% in assay [3]; 0.701% in assay [4]; 4.88% in the assay with Trypanosoma cruzi; 2.92% in [5]. Besides, the Percent Effect was -0.0845% in [6]; -10.3% in the assay listed under Homo sapiens; 3.96% in [7]; -1.22% in assay [8]; -1.78% in [9].

Turning to `Cc1cccc(-c2nc(C)nn2CC(=O)NC2CCCC2)c1`, the Percent Effect in assay [1] is -5.38%; in assay [2] it was 23.4%; in assay [3], -6.06%; in [4], 8.2%; with Trypanosoma cruzi, 6.93%; in [5], 3.2%. For the same compound, the Percent Effect is 18.6% in assay [6]; 5.48% in the assay listed under Homo sapiens; 9.71% in assay [7]; 26.8% in [8]; -9.1% in assay [9].

Turning to `COc1ccc(C(=O)N2Cc3c(Cn4ccnc4)nn(C)c3C2)cc1`, the Percent Effect is -2.78% in assay [1]; 8% in assay [2]; 5.76% in assay [3]; -5.42% in [4]; 3.15% with Trypanosoma cruzi; -1.63% in [5]. Also, the Percent Effect is 12.1% in [6]; 7.14% in the assay listed under Homo sapiens; 5.32% in assay [7]; 11.5% in [8]; -3.95% in [9].
